Assay in all cases: log2 ratio of Biotin-Ahx-Ub-VS probe labelling (fragment/DMSO); higher = less target engagement (more negative = stronger competition), active = hit call of the paper (q ≤ 0.05, log2 ratio ≤ -1)
Holding throughout (conditions): compound concentration: 200 uM; treatment time: 3 h

The target in one assay is T1, OTUD6B (UniProt Q8N6M0).
T1 sequence (whole entry): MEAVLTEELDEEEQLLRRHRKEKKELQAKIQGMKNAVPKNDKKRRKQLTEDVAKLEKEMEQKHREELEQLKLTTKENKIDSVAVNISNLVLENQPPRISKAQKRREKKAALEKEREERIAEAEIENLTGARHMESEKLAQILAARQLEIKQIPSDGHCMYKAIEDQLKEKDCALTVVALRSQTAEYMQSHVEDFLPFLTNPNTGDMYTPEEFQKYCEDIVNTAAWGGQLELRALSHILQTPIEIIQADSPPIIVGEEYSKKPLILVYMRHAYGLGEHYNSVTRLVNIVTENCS
The method in brief:
(§1)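 Using Biotin-Ahx-Ub-VS at 0.5 µM final for 1 h, DUBs were labelled in HEK293T lysate (495 µg per sample) that had first been treated in triplicate with fragment at 200 µM or vehicle for 3 h. NeutrAvidin enrichment, LysC and trypsin digestion and diaPASEF LC-MS/MS followed. Spectronaut label-free quantities were global-median-normalised. Values are average log2 fragment/vehicle ratios by unpaired t-test, using proteins with ≥2 unique peptides.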

The next assay addresses T2, OTUD7B (UniProt Q6GQQ9).
T2 sequence (whole entry): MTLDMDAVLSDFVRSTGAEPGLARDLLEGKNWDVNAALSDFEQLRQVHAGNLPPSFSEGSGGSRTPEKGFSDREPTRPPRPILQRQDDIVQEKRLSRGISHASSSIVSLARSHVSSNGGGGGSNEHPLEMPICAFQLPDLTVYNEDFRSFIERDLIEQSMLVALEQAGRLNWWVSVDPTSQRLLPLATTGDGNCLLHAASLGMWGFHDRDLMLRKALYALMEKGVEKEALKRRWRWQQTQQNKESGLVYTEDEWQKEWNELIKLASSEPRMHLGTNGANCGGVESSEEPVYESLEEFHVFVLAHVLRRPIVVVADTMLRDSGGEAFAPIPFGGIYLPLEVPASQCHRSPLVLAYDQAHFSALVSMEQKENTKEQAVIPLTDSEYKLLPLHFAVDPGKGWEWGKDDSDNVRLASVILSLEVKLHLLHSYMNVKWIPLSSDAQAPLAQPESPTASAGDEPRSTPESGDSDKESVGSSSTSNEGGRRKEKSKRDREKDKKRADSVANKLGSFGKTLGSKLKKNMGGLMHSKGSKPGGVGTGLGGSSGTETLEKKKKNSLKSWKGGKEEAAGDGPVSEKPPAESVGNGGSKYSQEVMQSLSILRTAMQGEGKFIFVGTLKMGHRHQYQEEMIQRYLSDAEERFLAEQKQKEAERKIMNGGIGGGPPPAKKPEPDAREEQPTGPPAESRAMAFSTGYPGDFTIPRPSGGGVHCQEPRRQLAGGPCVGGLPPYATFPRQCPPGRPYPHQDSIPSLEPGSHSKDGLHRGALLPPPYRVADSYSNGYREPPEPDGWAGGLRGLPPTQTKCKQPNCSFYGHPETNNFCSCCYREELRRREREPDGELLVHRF
The method in brief: as §1

For a further assay, the target named is PRPF8 (UniProt Q6P2Q9). The method in brief:
as §1

The target in another assay is T3, PSMD7 (UniProt P51665).
T3 sequence (whole entry): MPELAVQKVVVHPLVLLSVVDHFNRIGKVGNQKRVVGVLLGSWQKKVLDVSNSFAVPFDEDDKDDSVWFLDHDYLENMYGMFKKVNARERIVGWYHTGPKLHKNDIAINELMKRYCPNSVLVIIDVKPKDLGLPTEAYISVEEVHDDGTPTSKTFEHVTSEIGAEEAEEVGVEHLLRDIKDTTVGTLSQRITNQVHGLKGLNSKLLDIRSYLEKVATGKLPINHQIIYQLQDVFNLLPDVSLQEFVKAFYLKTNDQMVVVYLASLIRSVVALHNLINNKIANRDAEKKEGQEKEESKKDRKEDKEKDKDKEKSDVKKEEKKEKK
Summed up:
as §1

A further assay addresses UCHL1 (UniProt P09936). Summed up: as §1
The target in another assay is T4, UCHL3 (UniProt P15374).
T4 sequence (whole entry): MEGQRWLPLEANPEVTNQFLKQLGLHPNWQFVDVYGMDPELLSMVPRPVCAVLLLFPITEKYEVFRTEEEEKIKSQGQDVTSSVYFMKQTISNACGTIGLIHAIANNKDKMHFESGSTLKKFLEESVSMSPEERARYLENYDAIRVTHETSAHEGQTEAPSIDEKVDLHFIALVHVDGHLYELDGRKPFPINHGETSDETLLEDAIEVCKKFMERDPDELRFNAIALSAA
Summed up:
as §1

The next assay concerns the target T5, UCHL5 (UniProt Q9Y5K5).
T5 sequence (whole entry): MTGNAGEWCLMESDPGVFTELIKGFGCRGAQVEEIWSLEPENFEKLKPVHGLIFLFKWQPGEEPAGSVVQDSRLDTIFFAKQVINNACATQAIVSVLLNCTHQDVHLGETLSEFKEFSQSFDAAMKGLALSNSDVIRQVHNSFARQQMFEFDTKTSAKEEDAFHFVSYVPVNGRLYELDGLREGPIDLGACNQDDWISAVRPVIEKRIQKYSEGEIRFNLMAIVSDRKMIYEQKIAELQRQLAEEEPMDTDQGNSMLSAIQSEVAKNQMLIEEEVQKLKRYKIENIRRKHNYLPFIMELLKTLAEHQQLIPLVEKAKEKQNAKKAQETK
Summed up: as §1

The target in the next assay is USP10 (UniProt Q14694). Summed up:
as §1

The target of a further assay is T6, USP15 (UniProt Q9Y4E8).
T6 sequence (whole entry): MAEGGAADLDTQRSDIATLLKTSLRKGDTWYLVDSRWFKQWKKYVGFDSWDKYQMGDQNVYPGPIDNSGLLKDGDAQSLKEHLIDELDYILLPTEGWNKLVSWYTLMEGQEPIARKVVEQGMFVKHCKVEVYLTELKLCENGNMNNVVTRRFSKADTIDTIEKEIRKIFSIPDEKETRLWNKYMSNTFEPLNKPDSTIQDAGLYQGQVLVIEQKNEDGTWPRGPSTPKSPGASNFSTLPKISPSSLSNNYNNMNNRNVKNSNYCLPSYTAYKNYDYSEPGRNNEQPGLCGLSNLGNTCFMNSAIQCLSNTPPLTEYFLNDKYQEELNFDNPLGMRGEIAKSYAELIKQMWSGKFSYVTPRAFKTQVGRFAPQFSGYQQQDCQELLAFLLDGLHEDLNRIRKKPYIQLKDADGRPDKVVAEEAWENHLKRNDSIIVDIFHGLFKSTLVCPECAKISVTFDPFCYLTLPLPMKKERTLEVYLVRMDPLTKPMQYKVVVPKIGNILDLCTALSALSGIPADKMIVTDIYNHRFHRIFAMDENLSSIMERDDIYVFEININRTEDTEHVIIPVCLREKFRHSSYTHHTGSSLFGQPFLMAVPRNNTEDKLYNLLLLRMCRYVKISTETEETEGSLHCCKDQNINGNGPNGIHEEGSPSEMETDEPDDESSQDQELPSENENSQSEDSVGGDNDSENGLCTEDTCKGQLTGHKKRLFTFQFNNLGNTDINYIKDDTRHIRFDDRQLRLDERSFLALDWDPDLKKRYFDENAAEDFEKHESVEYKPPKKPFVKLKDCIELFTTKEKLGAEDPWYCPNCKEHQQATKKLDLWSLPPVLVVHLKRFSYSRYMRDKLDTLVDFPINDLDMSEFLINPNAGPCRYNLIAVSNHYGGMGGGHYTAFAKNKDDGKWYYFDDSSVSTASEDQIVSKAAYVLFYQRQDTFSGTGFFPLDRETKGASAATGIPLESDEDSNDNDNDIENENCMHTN
Summed up: as §1

A further assay deals with USP16 (UniProt Q9Y5T5). Summed up: as §1
Chain of USP16 (Q9Y5T5 whole entry, looked up): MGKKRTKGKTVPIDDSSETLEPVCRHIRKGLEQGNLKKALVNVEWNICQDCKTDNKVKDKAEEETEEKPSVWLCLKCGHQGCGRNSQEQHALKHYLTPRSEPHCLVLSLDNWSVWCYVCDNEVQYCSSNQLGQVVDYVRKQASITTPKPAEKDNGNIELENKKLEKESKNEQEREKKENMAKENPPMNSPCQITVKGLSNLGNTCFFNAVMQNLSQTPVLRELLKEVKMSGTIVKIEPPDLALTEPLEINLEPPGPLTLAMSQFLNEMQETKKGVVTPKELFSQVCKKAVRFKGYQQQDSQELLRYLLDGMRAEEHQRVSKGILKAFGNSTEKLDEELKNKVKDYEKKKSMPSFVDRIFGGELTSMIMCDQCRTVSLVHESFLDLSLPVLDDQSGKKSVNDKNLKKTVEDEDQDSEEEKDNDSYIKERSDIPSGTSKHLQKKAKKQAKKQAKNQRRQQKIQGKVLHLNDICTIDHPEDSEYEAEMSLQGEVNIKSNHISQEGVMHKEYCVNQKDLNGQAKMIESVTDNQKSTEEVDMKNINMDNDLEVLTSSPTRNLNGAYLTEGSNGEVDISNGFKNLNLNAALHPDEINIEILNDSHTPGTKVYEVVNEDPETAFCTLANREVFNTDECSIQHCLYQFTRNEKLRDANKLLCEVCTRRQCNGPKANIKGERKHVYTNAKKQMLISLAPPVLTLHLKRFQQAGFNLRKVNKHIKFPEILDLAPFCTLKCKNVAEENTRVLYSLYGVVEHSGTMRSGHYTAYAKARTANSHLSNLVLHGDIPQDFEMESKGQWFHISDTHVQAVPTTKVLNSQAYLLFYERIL

Unmarked numbers belong to inactive results.

Chain of UCHL1 (P09936 whole entry, looked up): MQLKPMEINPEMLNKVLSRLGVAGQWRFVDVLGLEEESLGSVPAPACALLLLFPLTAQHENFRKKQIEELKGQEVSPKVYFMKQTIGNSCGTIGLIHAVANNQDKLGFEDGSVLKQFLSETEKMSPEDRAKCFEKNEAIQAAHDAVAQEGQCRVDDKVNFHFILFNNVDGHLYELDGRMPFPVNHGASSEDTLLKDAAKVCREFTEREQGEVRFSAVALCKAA
Chain of USP10 (Q14694 whole entry): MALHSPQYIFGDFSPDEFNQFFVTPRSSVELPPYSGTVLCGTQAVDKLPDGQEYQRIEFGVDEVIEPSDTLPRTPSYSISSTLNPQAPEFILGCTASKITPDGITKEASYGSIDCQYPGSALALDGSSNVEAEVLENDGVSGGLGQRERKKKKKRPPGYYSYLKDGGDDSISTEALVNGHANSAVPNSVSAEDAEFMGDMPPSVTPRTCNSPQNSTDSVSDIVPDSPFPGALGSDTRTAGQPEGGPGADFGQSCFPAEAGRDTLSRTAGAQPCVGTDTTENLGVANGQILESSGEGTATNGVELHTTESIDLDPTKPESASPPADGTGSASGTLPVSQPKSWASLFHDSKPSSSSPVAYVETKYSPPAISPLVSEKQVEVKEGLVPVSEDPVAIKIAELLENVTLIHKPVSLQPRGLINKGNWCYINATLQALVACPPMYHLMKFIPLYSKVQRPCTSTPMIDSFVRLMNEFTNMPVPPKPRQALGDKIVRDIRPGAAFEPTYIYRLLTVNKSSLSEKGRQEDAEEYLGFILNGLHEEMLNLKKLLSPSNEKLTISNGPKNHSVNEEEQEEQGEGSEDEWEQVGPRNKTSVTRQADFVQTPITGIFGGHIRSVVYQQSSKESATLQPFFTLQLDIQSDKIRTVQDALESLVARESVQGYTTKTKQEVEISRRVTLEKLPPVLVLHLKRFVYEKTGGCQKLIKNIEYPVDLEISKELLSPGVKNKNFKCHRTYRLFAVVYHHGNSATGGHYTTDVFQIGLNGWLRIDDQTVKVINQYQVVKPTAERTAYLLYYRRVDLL

As to `CS(=O)(=O)c1ccc(NC(=O)CCl)cc1`, the “log2 ratio of Biotin-Ahx-Ub-VS probe labelling” value was -0.109 in the assay with OTUD6B; -0.594 with OTUD7B; -0.257 in the assay with PRPF8; 0.0407 with PSMD7; -1.26 (active) with UCHL1; 0.206 with UCHL3. In addition, the “log2 ratio of Biotin-Ahx-Ub-VS probe labelling” value in the assay with UCHL5 was -0.282; in the assay with USP10 it was -0.104; with USP15, -0.136; with USP16, -0.145.

These data come from the supplement of paper PMC11732987, “Enantioselective OTUD7B fragment discovery through chemoproteomics screening and high-throughput optimisation” (Communications Chemistry, 2025).
